Results: the supplement of paper PMC3334620
In all, about 33,000 sequences were measured (“E-score (-0.5 to 0.5)”: median about -0.056, highest 2% from about 0.38 on). This excerpt belongs to a sample that is enriched for the highest values.

Biological target: Stb4 (UniProt P50104)
Assay: PBM E-score (8-mer binding enrichment) (E-score (-0.5 to 0.5)); higher = stronger / more preferred TF binding
Conditions: protein concentration: 200 nM; construct: GST-DNA-binding domain
Method: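 Universal 'all 10-mer' protein binding microarrays (Agilent AMADID 015681) probed with GST-tagged S. cerevisiae TFs (full-length or DBD) made by in vitro transcription/translation (PURExpress), about 100-200 nM. Bound TF was detected with fluorescent anti-GST. Each ungapped 8-mer (which stands for itself and its reverse complement) is scored by the PBM enrichment score (E-score), a modified Wilcoxon-Mann-Whitney statistic from -0.5 to +0.5, computed with the Universal PBM Analysis Suite. Scale: above 0.35 generally sequence-specific binding.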

UniProt P50104, sequence (P50104 whole entry): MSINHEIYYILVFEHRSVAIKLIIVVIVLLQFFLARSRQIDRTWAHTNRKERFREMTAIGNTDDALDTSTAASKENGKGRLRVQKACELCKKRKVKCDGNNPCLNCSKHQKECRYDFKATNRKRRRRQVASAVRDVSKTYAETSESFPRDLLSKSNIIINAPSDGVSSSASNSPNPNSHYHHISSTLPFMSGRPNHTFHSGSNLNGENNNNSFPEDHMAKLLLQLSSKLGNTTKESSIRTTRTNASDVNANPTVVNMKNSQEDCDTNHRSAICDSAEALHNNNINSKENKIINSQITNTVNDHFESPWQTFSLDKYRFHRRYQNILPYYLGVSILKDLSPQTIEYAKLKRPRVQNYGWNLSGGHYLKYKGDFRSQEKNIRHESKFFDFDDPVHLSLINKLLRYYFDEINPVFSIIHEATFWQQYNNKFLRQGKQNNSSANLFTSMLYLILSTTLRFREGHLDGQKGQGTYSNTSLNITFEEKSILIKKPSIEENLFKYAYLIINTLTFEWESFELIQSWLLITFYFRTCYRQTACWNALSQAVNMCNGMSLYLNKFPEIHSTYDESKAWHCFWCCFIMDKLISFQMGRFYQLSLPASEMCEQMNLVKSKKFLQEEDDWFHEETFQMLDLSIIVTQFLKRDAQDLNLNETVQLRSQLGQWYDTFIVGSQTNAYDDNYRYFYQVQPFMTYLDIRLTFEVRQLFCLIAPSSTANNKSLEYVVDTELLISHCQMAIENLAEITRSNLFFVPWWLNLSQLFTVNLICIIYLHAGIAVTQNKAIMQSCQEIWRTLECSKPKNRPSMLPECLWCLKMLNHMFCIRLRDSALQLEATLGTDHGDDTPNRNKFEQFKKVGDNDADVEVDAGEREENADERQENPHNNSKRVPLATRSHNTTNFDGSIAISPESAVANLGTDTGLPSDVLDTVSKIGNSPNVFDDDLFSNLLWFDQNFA

| Sequence | PBM E-score |
| --- | --- |
| CAGAGAAA | -0.173 |
| TAGGATCA | -0.0704 |
| CATCCCGA | 0.401 |
| AATGAGGC | -0.312 |
| AAGACTGA | -0.25 |
| GAACCCGA | 0.338 |
| CCAGGTCG | -0.247 |
| GGCCGAAC | 0.313 |
| AGAAAGGG | -0.138 |
| AGCATCCT | 0.0794 |
| AGTTTCCG | 0.437 |
| ATTCGCAG | -0.152 |
| ACCGAAGG | 0.243 |
| ACGGATCC | 0.352 |
| GAAGCCCA | -0.1 |
| GCGACCAA | -0.183 |
| CCCAGACG | -0.17 |
| CAATCGTC | -0.187 |
| AGAGGGAT | -0.271 |
| ATATTGGA | -0.0099 |
| AACGGGTC | 0.156 |
| ACGCCGAA | 0.317 |
| GGATCCCA | 0.102 |
| CTGCAGTA | -0.353 |
| ACGTTCCC | 0.11 |

| Sequence | PBM E-score |
| --- | --- |
| AATTTCGC | 0.123 |
| CCGAAGTC | 0.417 |
| CTAGGATA | -0.0673 |
| CTTACCGA | 0.393 |
| AGCCCGAG | 0.231 |
| GCCCAGGA | -0.0894 |
| CGGAACGA | 0.399 |
| TACCGGTA | 0.149 |
| CTCGGAAA | 0.479 |
| CCGATCCA | 0.238 |
| AAGGTACG | -0.0106 |
| GCATCCGA | 0.466 |
| CAGATCCG | 0.416 |
| AGCTAAGA | -0.055 |
| ACTACCCC | -0.0517 |
| GACCGCTA | 0.0181 |
| ATGCGAGC | -0.123 |
| CGGGCTGA | 0.0911 |
| GCAAGTAA | -0.0627 |
| ACCAATGC | -0.00399 |
| ACGCTACC | 0.00891 |
| ACGTCGGC | 0.307 |
| ATCCCGGC | 0.323 |
| GTAGCCGA | 0.4 |
| ATTAACCC | 0.212 |

| Sequence | PBM E-score |
| --- | --- |
| ACGGGACA | 0.276 |
| CATTCGGC | 0.409 |
| CATCGGAG | 0.204 |
| ATATCCAG | -0.114 |
| CAATTTCG | 0.0914 |
| CCTTTCAA | -0.112 |
| AGTAGGGG | 0.0719 |
| CGCTCGGC | 0.412 |
| GCCGCCGA | 0.331 |
| AGGGCCAT | -0.253 |
| GGATCGAA | 0.214 |
| ACGGAAGC | 0.337 |
| GGGCCGCA | 0.134 |
| GAGCCGAC | 0.296 |
| TCACATCA | -0.0958 |
| ATCCGGGC | 0.405 |
| CGCACCAC | -0.0216 |
| CATCCCGC | 0.122 |
| CCCCGAGG | 0.375 |
| GTTGCCCA | -0.0723 |
| AGCCGAAA | 0.425 |
| CGCACCGC | -0.00306 |
| GCTGGCAC | -0.224 |
| ATCGGCAC | 0.34 |
| ACGGAACA | 0.326 |

| Sequence | PBM E-score |
| --- | --- |
| ACGTTCCA | -0.0774 |
| CCCTGTGC | -0.0934 |
| CTCTCGGC | 0.397 |
| AATCGGGC | 0.159 |
| AATCGGAC | 0.133 |
| CTGCCGAC | 0.331 |
| CTTCCGTC | 0.341 |
| ACGCCATA | -0.131 |
| CCCGGAAA | 0.39 |
| CCGAATAA | 0.381 |
| CGCGGCTC | 0.191 |
| CAGGATCG | 0.0947 |
| AACCTCGG | 0.452 |
| ACCGAGCA | 0.374 |
| ATAGCTTA | -0.106 |
| CCTATTGC | -0.0913 |
| AAATTCGT | 0.117 |
| AAACCGAA | 0.259 |
| CACCTACG | 0.0326 |
| CAACCGAA | 0.289 |
| CGGGTATA | 0.418 |
| CTTTCGGC | 0.386 |
| ATCTGCAT | -0.071 |
| AACTTCCT | -0.0245 |
| GAGCAGGC | -0.135 |

| Sequence | PBM E-score |
| --- | --- |
| CTAAGTCA | -0.0795 |
| TTCCCGAA | 0.46 |
| GTCCGAAC | 0.335 |
| ACGGGTCA | 0.0265 |
| CAAATCTA | -0.211 |
| AGCGGAAT | 0.141 |
| CTACGGAA | 0.222 |
| AACGAGGT | -0.293 |
| AATACCCG | 0.431 |
| CCCGAAAG | 0.393 |
| GCCACGCC | -0.282 |
| GCTCGTAC | -0.0377 |
| CTTCTGTC | -0.158 |
| TTGCGAAA | 0.116 |
| ATCTCCGG | 0.345 |
| ATTCTCGC | -0.286 |
| AGCCGAAC | 0.411 |
| GGGATCAC | -0.0541 |
| CCTCGCTA | -0.29 |
| GCGAGAAA | -0.00939 |
| TTGCACAA | -0.231 |
| ATGCCGAG | 0.423 |
| AGCTTCCG | 0.423 |
| GACGGAAA | 0.36 |
| CTAGCCAC | -0.287 |

| Sequence | PBM E-score |
| --- | --- |
| AGGTGCTC | -0.148 |
| AATGGTTG | 0.02 |
| CATCTCGC | -0.0526 |
| AGCCCGGA | 0.361 |
| ATGTAGCC | 0.136 |
| CTGGGATC | -0.0424 |
| CCGATCCC | 0.34 |
| GTACGGGA | 0.222 |
| ACGAGCCA | -0.307 |
| AGGCTCCC | -0.0221 |
| AGGAACTA | 0.0365 |
| ACTCCGGC | 0.281 |
| ATTGTAGA | -0.132 |
| CGGGTTTC | 0.277 |
| ACGCTTTG | 0.035 |
| CATTTAGA | -0.00372 |
| CAGGCGAG | -0.294 |
| ACACAACC | -0.0108 |
| CGGATCGC | 0.361 |
| AGCCGTAT | 0.0974 |
| CGTCCGGA | 0.3 |
| CCGAGCCC | 0.444 |
| CCGAGTCA | 0.381 |
| ACTATCCC | -0.044 |
| CAAAATCA | -0.00631 |

| Sequence | PBM E-score |
| --- | --- |
| CTACCGAA | 0.365 |
| AGGGTATA | -0.029 |
| GTGATCTA | -0.0262 |
| AGGTTCGG | 0.403 |
| AAAAACCT | 0.0896 |
| CGCCTTTC | -0.0815 |
| CTCGAATA | 0.0163 |
| ATCCGGGG | 0.398 |
| CATGCCGA | 0.353 |
| TCTGCAAA | -0.122 |
| CTGAAACA | 0.0153 |
| ATTAGAAT | -0.0347 |
| GCGAGTAC | -0.0817 |
| CCTTGATA | -0.351 |
| GTTTCGGA | 0.43 |
| GAATGGTC | 0.0599 |
| CGGAACAC | 0.367 |
| CGTAAACA | 0.055 |
| GCCTACCC | 0.0606 |
| ATTAGCAC | 0.00903 |
| GTATCATA | -0.0852 |
| AATACCCA | -0.00809 |
| CGTCGGTA | 0.294 |
| TTCAGAAA | -0.23 |
| AGTGCCGA | 0.423 |
